The full ranking holds about 68,000 sequences; the median of “fluorescence intensity (a.u.)” is about 9,100, and the highest 2% start at about 16,000. Only a selection was taken, and the highest values are over-represented in it overall.

OsWRKY34, sequence (Q0JBA9 entry or part of it): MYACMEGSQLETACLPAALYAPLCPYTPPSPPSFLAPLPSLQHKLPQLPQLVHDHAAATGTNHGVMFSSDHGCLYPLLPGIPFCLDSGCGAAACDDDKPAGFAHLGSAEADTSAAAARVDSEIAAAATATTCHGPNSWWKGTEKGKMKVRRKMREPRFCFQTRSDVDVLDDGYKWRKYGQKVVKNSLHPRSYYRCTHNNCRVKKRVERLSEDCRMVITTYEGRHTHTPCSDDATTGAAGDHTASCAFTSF

The test concerns the target OsWRKY34 (Oryza sativa, UniProt Q0JBA9 1-250). In words: protein-binding microarray (RPBM); PBS, 2% BSA, 51.3 ng/ul salmon testes DNA, 50 uM zinc acetate, 200 nM TF, 25 C, 1 h; high values mean tight binding. Conditions: protein: recombinant; tags: N-terminal polyhistidine and DsRed monomer fusion (pET32a); label: CyDye5-dUTP incorporated in the synthesized complementary strand; 3' TTTTT single-stranded linker to array surface; dsDNA, one strand shown. In a few lines:
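The binding signal for each feature is its fluorescence intensity in arbitrary units. An Axon 4000B scanner was used to read a custom Agilent array that had been made double-stranded with Cy5-dUTP primer extension, blocked with 2% BSA, incubated at 25 °C for 1 h with 200 nM protein in PBS, 2% BSA, salmon testes DNA and 50 µM zinc acetate, and washed. The protein was an N-terminal polyhistidine–DsRed transcription factor fusion from E. coli BL21-CodonPlus, purified on Ni–NTA.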
As to “TTATCAAAAGTACTTTTTAAGTATGACTTCTCCGTTTTTACGGAGTCACCTAGTGCAG”, the binding signal was 8280 fluorescence intensity (a.u.).

Consider “AGGAGGCGCTACCTTCTATTCCTCACCGGCTCACCGCTATCGGAGTCACCTAGTGCAG”, for which the binding signal is 9700 fluorescence intensity (a.u.).

In the case of “GTTTGTGGTTCAGTTTTTGTCCCCATGGGTCTCTTAGCGGCGGAGTCACCTAGTGCAG”, the binding signal is 9120 fluorescence intensity (a.u.).

In the case of “TTCTTTGTTGGATTGATGATCGCTTTTGTGTGGGAGAGGTCGGAGTCACCTAGTGCAG”, the binding signal was 9380 fluorescence intensity (a.u.).

For the sequence “GTTGACTTTTTTTAAAATATGTTTGACCGTTCATATTATTCGGAGTCACCTAGTGCAG”, the binding signal is 8770 fluorescence intensity (a.u.).

Turning to “ATCACTCTTCTTGGTCGTTCTTGCCATTCTTGTACCGCGACGGAGTCACCTAGTGCAG”, the binding signal is 18200 fluorescence intensity (a.u.).

“CTTTCCTGCACCTCCACTTTATTTAGTTCATTAATTGAATCGGAGTCACCTAGTGCAG”: the binding signal was 8660 fluorescence intensity (a.u.).

As to “TATATATATGTGTGTGTGTGTGTGTGTGTGTGTGTGTGTGCGGAGTCACCTAGTGCAG”, the binding signal is 10100 fluorescence intensity (a.u.).

Regarding “AACGATTTGCATGTCATACAGATACATCACATTTCTTTCTCGGAGTCACCTAGTGCAG”, the binding signal is 8520 fluorescence intensity (a.u.).

For the sequence “ATTTGATTTATTGTTAAATATACTTTCATGTACACATATACGGAGTCACCTAGTGCAG”, the binding signal was 8240 fluorescence intensity (a.u.).

On to “CCCAACCTCGCCGTCGCCGTCGCCGTCGCCGCCGTCTCCGCGGAGTCACCTAGTGCAG”, for which the binding signal was 10000 fluorescence intensity (a.u.).

For “TCCTCTTGCAAAAAAAACACACACACACACGCACACAACTCGGAGTCACCTAGTGCAG”, the binding signal was 10200 fluorescence intensity (a.u.).

With “AATTCCCAAAATATACAGTTTTTGTTATTCAGATGTTTACCGGAGTCACCTAGTGCAG”, the binding signal was 8130 fluorescence intensity (a.u.).

“TCTCTTTCTTTCCTTAACTCTCTTTCTCTACTCTCCACTCCGGAGTCACCTAGTGCAG”: the binding signal is 9580 fluorescence intensity (a.u.).

Take “CCCTGGTGTTTGGATTTGGTTGTTCCTCGCGATTGCATTTCGGAGTCACCTAGTGCAG”: the binding signal was 15600 fluorescence intensity (a.u.).

Turning to “CATAGTCGTCTTCCTCGATCAATCCGCTCCGCTCCGTCTTCGGAGTCACCTAGTGCAG”, the binding signal was 8440 fluorescence intensity (a.u.).

On to “GAACCTAGAAATATTGTCTGTTTTCCTGCCGAACTGAACTCGGAGTCACCTAGTGCAG”, for which the binding signal was 9900 fluorescence intensity (a.u.).

Take “GCTACATCAGCGGCGGAGGTGGAGGTGGAGGGGTAAGGTGCGGAGTCACCTAGTGCAG”: the binding signal is 11600 fluorescence intensity (a.u.).

Regarding “GGCTCGCGGAGGGCGGGGCTGGGATGGTGGCGGATGGGAGCGGAGTCACCTAGTGCAG”, the binding signal is 10800 fluorescence intensity (a.u.).

As for “GGTTCCAATTCGTCGCCTGATACTCCGATTCGAGTTCTTGCGGAGTCACCTAGTGCAG”, the binding signal is 12700 fluorescence intensity (a.u.).

For the sequence “TTTTTCTTTTTATTGTCTTGTTCTCGTGCGTGTTGAAAAACGGAGTCACCTAGTGCAG”, the binding signal is 20300 fluorescence intensity (a.u.).

“ATTTCACATGGCAAGATCCACGATGACTGAATTATCACACCGGAGTCACCTAGTGCAG”: the binding signal was 8200 fluorescence intensity (a.u.).

In the case of “ACGACGAGGAGGCGGTGGTGGTCGTGCGCGGGGAGGAGTCCGGAGTCACCTAGTGCAG”, the binding signal is 9310 fluorescence intensity (a.u.).

As to “GAGCTCCAAAGCTACGGTTTTTTTTTCTCTTTCTTTCTCACGGAGTCACCTAGTGCAG”, the binding signal is 9080 fluorescence intensity (a.u.).

Turning to “CGTCTCTCCCGATCCGTCCCATCAAAAAGCAACACCAATACGGAGTCACCTAGTGCAG”, the binding signal was 8530 fluorescence intensity (a.u.).

Regarding “CTTCCCATGGCTTTTACTCTCCACTCGAAATCTCGTAACACGGAGTCACCTAGTGCAG”, the binding signal is 11100 fluorescence intensity (a.u.).

As for “TAGATGACGTCGTTGACTTTTTCTCACATGTTTGACCATTCGGAGTCACCTAGTGCAG”, the binding signal is 28800 fluorescence intensity (a.u.).

Turning to “TCTGCTTCTTCATCCTCGTGCTCTGCTTCTCTCTTCTTCCCGGAGTCACCTAGTGCAG”, the binding signal was 8980 fluorescence intensity (a.u.).

As for “CAATCACATCCGCGCGCATTTGGCCTGCGCCTTCAAATTTCGGAGTCACCTAGTGCAG”, the binding signal was 12700 fluorescence intensity (a.u.).

Consider “AAGATATTTTCAATGTATTTTTTTATTGTTGACTTTTAAACGGAGTCACCTAGTGCAG”, for which the binding signal is 9030 fluorescence intensity (a.u.).

“TTTTTTTGCTTTTTCACTATTTTTTTATTTTGACGGACGACGGAGTCACCTAGTGCAG”: the binding signal was 9300 fluorescence intensity (a.u.).

As to “ATCCAAGCCGTCCATCTTCACCCGTCACTGTCACTCGCCACGGAGTCACCTAGTGCAG”, the binding signal is 16900 fluorescence intensity (a.u.).

Regarding “TTGGATTGCAGTGGGGCGGACGGCGGTGGGCGGGGCTTCTCGGAGTCACCTAGTGCAG”, the binding signal was 27600 fluorescence intensity (a.u.).

As to “CGAGTGACGAGGTCTTGGGTTGGGGTAGGGGTGGGATGAGCGGAGTCACCTAGTGCAG”, the binding signal was 19900 fluorescence intensity (a.u.).

As for “CCGCTCGTCTTCCACTGCAGCCCAGCTCCCGTTCTTTCAACGGAGTCACCTAGTGCAG”, the binding signal is 16500 fluorescence intensity (a.u.).

As to “ACGACGAGGTCGCTTTTTTCTTGTTGGGCTGGGCTGGGATCGGAGTCACCTAGTGCAG”, the binding signal was 21800 fluorescence intensity (a.u.).

“GAGTGCCTATTCAATTGCCTTTTGTTTGTCAACGTTTCTCCGGAGTCACCTAGTGCAG”: the binding signal was 8080 fluorescence intensity (a.u.).

As to “GGGAGCGGCGGAGGAGGAGGGCGCGGCGGCGGTGGGGTGGCGGAGTCACCTAGTGCAG”, the binding signal was 18100 fluorescence intensity (a.u.).

Regarding “CCCATCGCATCTTTCCCACTCGCCCCACGCCCGCACGTCTCGGAGTCACCTAGTGCAG”, the binding signal is 18800 fluorescence intensity (a.u.).

For the sequence “TGTCACAGTGTTTTGTTTGTGTTTTTGACCTTGCTTTCCTCGGAGTCACCTAGTGCAG”, the binding signal is 16800 fluorescence intensity (a.u.).

On to “ATATTTGACACCGTTGACTTTTTAGCACATGTTTGACTGTCGGAGTCACCTAGTGCAG”, for which the binding signal is 33000 fluorescence intensity (a.u.).

Consider “TTTGACACCGTTGATTTTTTAATATGTGTTTGACCATTCGCGGAGTCACCTAGTGCAG”, for which the binding signal is 9260 fluorescence intensity (a.u.).

For the sequence “TAGCTCCATTGTTCGATCTCATCTCCCTTAGCTAGCTACTCGGAGTCACCTAGTGCAG”, the binding signal was 8130 fluorescence intensity (a.u.).
